Assay results as given in PubChem BioAssay (NCI).
This is part of a sample that, as a whole, favours compounds with a hit. Of some 79,000 tested, about 15% had one in any assay. Cut-off read from the data, not from the text of the source: active = growth inhibition above about 70%; inactive = the rest.

How the values were obtained:
[1] = NCI Yeast Anticancer Drug Screen. Data for the rad50 strain (AID 155);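 note: 0% = growth of vehicle-only cultures of the same strain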; settings: S. cerevisiae rad50 strain growth inhibition; at 50.0 µM; hits give high values
Procedure, shortened: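 Yeast carrying a defined DNA repair defect were exposed to test compounds, and growth was compared with vehicle-treated controls to give percent inhibition.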

[2] = NCI Yeast Anticancer Drug Screen. Data for the mec2-1 strain (AID 157); settings: S. cerevisiae mec2-1 strain, at 50.0 µM, hits give high values
Procedure, shortened: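 mec2-1 yeast strain, carrying an alteration in DNA damage repair or cell cycle control, was exposed to compounds; growth inhibition was measured relative to vehicle-treated controls.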

[3] = NCI Yeast Anticancer Drug Screen. Data for the sgs1 mgt1 strain (AID 161);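 note: 0% = growth of cultures given vehicle only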; settings: S. cerevisiae sgs1 mgt1 strain, at 50.0 µM, hits give high values
Procedure, shortened: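 Percent growth inhibition was derived by comparing compound-exposed mutant yeast with vehicle-exposed cultures. The strain carries alterations in DNA damage repair.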

[4] = NCI Yeast Anticancer Drug Screen. Data for the cln2 rad14 strain (AID 165);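 note: 0% = growth equal to vehicle treated cultures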; settings: S. cerevisiae cln2 rad14 strain, at 50.0 µM, hits give high values
Procedure, shortened: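 Yeast carrying cln2 and rad14 alterations (cell cycle control and DNA damage repair) were exposed to compounds. Growth inhibition was measured against vehicle-treated controls.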

[5] = NCI Yeast Anticancer Drug Screen. Data for the bub3 strain (AID 167); settings: S. cerevisiae bub3 mutant strain, at 50.0 µM, hits give high values
Procedure, shortened: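 Compounds were applied to a genetically altered yeast strain carrying a cell-cycle control defect. Growth inhibition was scored against vehicle-treated controls.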

[6] = NCI Yeast Anticancer Drug Screen. Data for the mlh1 rad18 strain (AID 175); settings: S. cerevisiae mlh1 rad18 strain growth inhibition; at 50.0 µM; hits give high values
Procedure, shortened: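 Growth inhibition of the yeast strain was measured after compound exposure and expressed relative to vehicle-treated controls. The strain carries defined defects in DNA damage repair.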

Measured: growth inhibition

C[N+]1(C)N=C(c2ccccc2)C=C1[O-]
inactive: [1] 13.4% | [2] -9.75% | [3] -6.65% | [4] -53.9% | [5] -2.5% | [6] -3.85%

CCCCNC(=S)/N=C/c1c(O)c2ccccc2[nH]c1=O
inactive: [1] -39.7% | [2] -15.2% | [3] -52.9% | [4] -18.9% | [5] 3.9% | [6] -41%

O=S(=O)(c1ccccc1)N1CCCCN(S(=O)(=O)c2ccccc2)COC1
inactive: [1] 5.25% | [2] -7.45% | [3] -1.65% | [4] -9.85% | [5] -7.45% | [6] -5.35%

C(=N/Nc1ccccc1)/c1ccco1
inactive: [1] 31.6% | [2] -1% | [3] -2.05% | [4] 13.7% | [5] 12.5% | [6] 54.9%

COc1ccc(C2(c3ccc(OC)cc3)c3ccccc3Cc3c(OC)cccc32)cc1
inactive: [1] -1.55% | [2] 16.7% | [3] -5.65% | [4] 2.8% | [5] -11.2% | [6] 6.4%

Cc1cc2c(=O)n(-c3ccc(F)cc3)c(C)nc2c(C(=O)O)c1C
inactive: [1] -11.3% | [2] -8.75% | [3] -0.6% | [4] 10% | [5] -14.6% | [6] 9.55%

CC(C)(C)[Si](C)(C)OCCc1ccccc1C1CC2(S(=O)(=O)c3ccccc3)ON1CC2S(=O)(=O)c1ccccc1 (stereo not given)
inactive: [1] 15.1% | [2] -1.7% | [3] -8.2% | [4] -12.6% | [5] 8.4% | [6] 21.4%

CC(C)=NNc1snnc1C(N)=O
inactive: [1] 13.2% | [2] 26.9% | [3] 13.3% | [4] -2% | [5] -13.2% | [6] 28.4%

CCc1nc(N)nc(N)c1-c1ccc(OC)c(N)c1
inactive: [1] 22.4% | [2] 28.1% | [3] 22.6% | [4] 35.7% | [5] 13.6% | [6] 43.4%

CCOC(=O)N1C(=O)c2ccccc2C1=O
inactive: [1] -7.35% | [2] -13.2% | [3] -16.8% | [4] -8.75% | [5] -13.3% | [6] -9.25%

NCC(N)=O
inactive: [1] -1.6% | [2] -14.2% | [3] -29% | [4] -35% | [5] -36.2% | [6] 4.1%

NC(CO)C(O)c1ccc([N+](=O)[O-])cc1 (stereo not given)
inactive: [1] -14.6% | [2] -33.2% | [3] -3.3% | [4] -7.25% | [5] -12.2% | [6] -13.7%

CC(C)=CCC/C(C)=C/Cn1c(=O)cc[nH]c1=O
inactive: [1] 10.7% | [2] -6.9% | [3] -15.8% | [4] -107% | [5] 2.15% | [6] -0.1%

CCOC(=O)c1ccc(Nc2nc3ccc(C(F)(F)F)cc3nc2C(=O)OCC)cc1
inactive: [1] -24.6% | [2] 3% | [3] -11.9% | [4] -12.9% | [5] -6.2% | [6] -12.2%

CSCCCNC(=O)NS(=O)(=O)c1ccc(C)cc1
inactive: [1] 6.55% | [2] -1.35% | [3] 8.95% | [4] 7.75% | [5] 6.6% | [6] 2.85%

Cc1cc(Cc2c(F)c(F)c(C(c3cc(C)no3)c3c(F)c(F)c(F)c(F)c3F)c(F)c2F)on1 (stereo not given)
inactive: [1] -7.55% | [2] -37.9% | [3] 5.8% | [4] -58.8% | [5] -26.1% | [6] -8.3%

c1cnn(C23C4C5C6C4C2C6C53)c1 (stereo not given)
inactive: [1] -24.4% | [2] -26.6% | [3] -18.7% | [4] -20.5% | [5] -32.5% | [6] -38.6%

O=P(c1ccccc1)(c1ccccc1)C(O)c1ccc(F)cc1 (stereo not given)
inactive: [1] -11.6% | [2] -14.7% | [3] 7.4% | [4] 2.1% | [5] 1.4% | [6] -7.25%

COc1ccc(N(Cc2ccc(C)o2)C(=S)Nc2ccccc2)cc1
inactive: [1] -3.6% | [2] -5.4% | [3] 9.7% | [4] 8.9% | [5] 36% | [6] 7.05%

O/N=C1/C(=C/c2ccc(Br)cc2)CCCC1C(NO)c1ccc(Br)cc1 (stereo not given)
inactive: [1] 0.9% | [2] -9.8% | [3] -27.4% | [4] 24.2% | [5] 0.45% | [6] -12.9%

C(=NC12CC3CC(CC(C3)C1)C2)C1CCCCC1
inactive: [1] -17.1% | [2] -24.8% | [3] 0.05% | [4] 3% | [5] 4.8% | [6] -2.5%

NNc1nnc(Cl)c2c1ncn2Cc1ccccc1
inactive: [1] -16.9% | [2] -7.45% | [3] 23.1% | [4] -21.4% | [5] 2.75% | [6] 20.6%

CCc1cccc[n+]1CC(=O)c1ccccc1
inactive: [1] -23.5% | [2] 5.85% | [3] -0.85% | [4] -41.8% | [5] 39.7% | [6] 12%

CC(=O)O[C@H]1C[C@H]2[C@@H](OC(C)=O)/C=C3\C[C@](C)(C(=O)[C@H](O)C(=C1C)C2(C)C)[C@@H](O)C[C@@H]3OC(=O)[C@H](O)[C@H](c1ccccc1)N(C)C
inactive: [1] 7.3% | [2] -0.45% | [3] -8.6% | [4] -10.3% | [5] -1.4% | [6] 2.4%

COc1cc(/C=C/C(=O)NCCCCN)ccc1O
inactive: [1] 19.6% | [2] 8.9% | [3] 21.8% | [4] 9.6% | [5] 13% | [6] 19.7%

N#CC(C#N)=CNC(=S)Nc1ccc(S(=O)(=O)Nc2nccs2)cc1
inactive: [1] -24.7% | [2] -35.8% | [3] -13.4% | [4] 4.85% | [5] -3.05% | [6] -3.65%

CCOC(=O)CSc1nc(-c2ccc(Cl)cc2)c(C#N)c(=O)[nH]1
inactive: [1] 5.9% | [2] -0.45% | [3] 2% | [4] 27.1% | [5] 8.85% | [6] -79%

O=C(Nc1nc2ncn(CCNCc3ccccc3)c2c(=O)[nH]1)c1ccccc1
inactive: [1] -7.75% | [2] -22.8% | [3] 6.25% | [4] 10.6% | [5] 15.4% | [6] 24.6%

NC(=NCc1ccncc1)N/N=C\c1ccnc2ccccc12
inactive: [1] 4.15% | [2] 10.9% | [3] 7.75% | [4] -13.7% | [5] -9.5% | [6] 7.75%

CN(C)C(=S)OCC(C)(C)C
inactive: [1] -1.45% | [2] -14.8% | [3] -18.3% | [4] -35.3% | [5] 3.4% | [6] -23.6%

COc1ccc(C2N(C(C#N)c3ccccc3OC)CCCN2C(C#N)c2ccccc2OC)c(OC)c1 (stereo not given)
inactive: [1] 57.1% | [2] 18.3% | [3] 30.3% | [4] 25.4% | [5] -2.55% | [6] 42%

Cc1ccc2c(O)c3c(cc2c1O)C(=O)c1ccccc1C3=O
inactive: [1] 30.2% | [2] 0.75% | [3] 20.4% | [4] 21.3% | [5] -0.85% | [6] 31.2%

Cc1cc(C)c(C#N)c(NN)n1
inactive: [1] -5.35% | [2] -2.8% | [3] 11.1% | [4] 12.2% | [5] -0.5% | [6] -1.05%

O=C(Nc1ccccc1-c1n[nH]c(=S)[nH]c1=O)C(F)(F)F
inactive: [1] -2.45% | [2] 2.05% | [3] -10.3% | [4] -7.35% | [5] -65.8% | [6] 30.8%

c1ccc(CCCC2Sc3cccc4cccc(c34)S2)cc1
inactive: [1] -47.2% | [2] -25.6% | [3] -18.6% | [4] 14.4% | [5] -16% | [6] -28.5%

Cc1c(Cl)ccc2c1NC(=O)C2(O)CC(=O)c1ccccc1 (stereo not given)
inactive: [1] 10.1% | [2] -3.95% | [3] 35.9% | [4] 7.15% | [5] -18.8% | [6] 30.3%

CSC1(C)C(=O)Nc2cc(C(F)(F)F)ccc21 (stereo not given)
inactive: [1] 17.6% | [2] 1.5% | [3] 1.65% | [4] 17.4% | [5] 2% | [6] 3.4%

c1ccc(CCCCCCc2ccccc2)cc1
inactive: [1] -33.9% | [2] -22% | [3] -8.5% | [4] -6.55% | [5] -14.6% | [6] 1.3%

NNC(=O)COc1ccc(Br)cc1Br
inactive: [1] 33.2% | [2] 4.25% | [3] -5.15% | [4] 26.4% | [5] 3.8% | [6] -1.25%

Cc1ccc(C2C(Cl)C(=O)N2NC(=O)c2ccc(N)cc2)cc1 (stereo not given)
inactive: [1] -50.4% | [2] -21.5% | [3] -61.1% | [4] -46.8% | [5] -27.4% | [6] -42%
